High-throughput results (PubChem)
Shown are actives, neighbours in structure and some others; about 7.3% of the full set was active somewhere.
NPC1 prom act: qHTS Assay for NPC1 Promoter Activators; AID 485313, 2010; Potency, µM (titrated, usually from 9.22 µM), most hits filed as activators; 2.4% of 320,000 active; Huh7 NPC1 promoter luciferase reporter, 24 h; note: nearly all actives have a fitted effect of over 60% in size
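Huh7 cells stably carrying NPC1 promoter–luciferase, plated in Opti-MEM with 10% FBS for 2 h, were exposed to compound in DMSO for 24 h at 37 °C; luciferase reagent was added for 10 min and luminescence read.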
SMN2 splice up: qHTS Assay for Enhancers of SMN2 Splice Variant Expression | HEK293 SMN2-luciferase splicing reporter, luminescence, 30-36 h | Potency, µM (doses to about 46.1 µM), usual class: activators | 2.8% of 210,000 active | AID 1458, 2008; note: nearly all actives have a fitted effect of over 55% in size
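HEK293 cells carry an SMN2 minigene-luciferase reporter in which exon 7 inclusion puts luciferase in frame. Cells were seeded at 2000 cells/well, attached for 10-12 hours, then exposed to compounds for 30-36 hours at 37C before ONE-Glo luminescence.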
FLuc modulator: qHTS profiling assay for firefly luciferase inhibitor/activator using purifed enzyme and Km concentrations of substrates (counterscreen for miR-21 project); Potency, µM (top dose mostly 57.5 µM), actives largely listed as inhibitors; Luciferin 4-monooxygenase (Photinus pyralis), P08659; purified FLuc, Km substrates, luminescence inhibition; 6.9% of 360,000 active; note: nearly all actives have a fitted effect of over 55% in size
Target sequence (P08659 whole entry, looked up): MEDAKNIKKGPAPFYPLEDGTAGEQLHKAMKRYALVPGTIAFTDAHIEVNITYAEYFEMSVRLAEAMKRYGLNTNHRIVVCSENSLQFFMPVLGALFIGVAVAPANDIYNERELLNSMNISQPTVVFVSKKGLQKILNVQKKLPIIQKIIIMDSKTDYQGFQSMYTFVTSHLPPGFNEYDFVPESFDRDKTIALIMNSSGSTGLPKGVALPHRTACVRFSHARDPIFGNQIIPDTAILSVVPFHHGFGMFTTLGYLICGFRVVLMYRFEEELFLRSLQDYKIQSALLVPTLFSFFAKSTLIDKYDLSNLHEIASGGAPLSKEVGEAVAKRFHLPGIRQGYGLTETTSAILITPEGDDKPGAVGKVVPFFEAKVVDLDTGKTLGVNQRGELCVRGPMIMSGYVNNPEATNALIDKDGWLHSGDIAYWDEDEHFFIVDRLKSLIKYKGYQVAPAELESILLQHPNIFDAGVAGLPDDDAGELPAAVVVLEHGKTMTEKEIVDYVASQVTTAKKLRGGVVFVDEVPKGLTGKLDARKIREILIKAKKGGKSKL
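Purified P. pyralis luciferase (10nM final) with 10uM D-luciferin and 10uM ATP (Km levels) in 50mM Tris acetate pH 7.5, 10mM Mg acetate, 0.01% Tween-20, 0.05% BSA; qHTS 6-point titration, ~60 µM downward; luminescence read.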
Rab9 prom act: qHTS Assay for Rab9 Promoter Activators; 2.8% of 320,000 active; Huh7 Rab9 promoter-luciferase reporter, luminescence, 24 h; Potency, µM (doses to about 9.22 µM), hits mostly activators; note: nearly all actives have a fitted effect of over 60% in size
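Luminescence read-out: Huh7 cells stably expressing Rab9-luciferase, treated 24 h with compound at 37 °C, then lysed with luciferase reagent for 10 min at ambient before reading.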
Luc counter: Counterscreen for Luciferase (Kinase-Glo TM) Inhibition; Luciferin 4-monooxygenase (Photuris pensylvanica), Q27757; Kinase-Glo luciferase, ATP luminescence, 8 min; Potency, µM (top dose mostly 38.3 µM), usual class: inhibitors; 0.28% of 200,000 active; note: nearly all actives have a fitted effect of over 60% in size
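Compounds were added to a substrate mix at pH 7.2 (50 mM imidazole, 10 uM ATP, within the enzyme's linear range), followed by Kinase-Glo detection reagent; luminescence was measured after 8 minutes at ambient temperature.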
ELG1 genotox: qHTS screen for small molecules that induce genotoxicity in human embryonic kidney (HEK293T) cells expressing luciferase-tagged ELG1; HEK293T ELG1-luciferase reporter, luminescence, 16 h; Potency, µM (doses to about 46 µM), hits mostly activators; 1.3% of 330,000 active; note: nearly all actives have a fitted effect of over 60% in size
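HEK293T cells expressing luciferase-tagged ELG1 were exposed to compound or DMSO vehicle for 16 hr at 37 °C and 5% CO2. Luciferase activity was then measured with ONE-Glo after 30 min at room temperature.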
Numbers stand for hits; 0 = inactive; ? = inconclusive; - = no result given; ! = repeats disagree; [ ] = another dose, or the depositor's remark. Calls come from the whole dose curve; as a rule, active = well fitted curve in the direction sought with a large enough effect; inconclusive = small, poorly fitted or top-dose-only effect, or another doubt; inactive = no such curve, though single readings can be large; an effect the other way counts as inactive or inconclusive.

SMILES	NPC1 prom act	SMN2 splice up	FLuc modulator	Rab9 prom act	Luc counter	ELG1 genotox
CCCCCCc1cc2cc(C(N)=O)c(=N)oc2cc1O	0	0	17µM	0	0	0
O=C(COC(=O)c1ccc(F)cc1F)c1ccc[nH]1	0	-	19µM	0	-	0
O=C(Nc1ccc(-c2csc(Nc3ccccc3)n2)cc1)c1ccccc1	0	-	13.5µM	0	-	0
C(=C/c1ccccc1)/c1ccccc1	-	0	-	-	-	-
CCc1ccc(C(=O)CN2CCSC2=N)cc1	1.6µM	?	3µM	0.71µM	0	?
CCOC(=O)Cc1csc(NC(=O)CSc2nncn2C)n1	0	0	0	0	0	0
Cc1ccc2nc(NC(=O)c3ccco3)sc2c1	?	1.1µM	0.27µM	0.79µM	?	0.21µM
O=C1c2ccc(Oc3ccc([N+](=O)[O-])cc3)cc2C(=O)N1c1ccncc1	0	0	0	0	0	0
Cc1ccsc1C(=O)NCCc1c[nH]c2ccccc12	?	-	19µM	?	-	?
COc1ccc(C2CC(c3ccc(OC)cc3O)=NN2C(=O)c2ccccc2)cc1 (stereo not given)	0	-	0	0	-	0
COc1ccc(/C=N/c2nc3ccccc3n2CCN2CCCCC2)cc1OC	0	0	0	0	0	0
CN(C)S(=O)(=O)c1ccc(C(=O)Nc2nnc(SCC(=O)NCC3CCCO3)s2)cc1 (stereo not given)	0	-	0	0	-	0
O=C(CSc1nc2ccccc2o1)Nc1nc2ccc(Br)cc2s1	0	0	0	0	0	0
Cc1cc(C)cc(NC(=O)N2CCC(C(=O)c3ccc(F)cc3)CC2)c1	0	0	0	0	0	0
CC1(C)[C@@H]2CC[C@]1(C)[C@@H](OC(=O)CSC#N)C2	-	0[9.22 µM]	-	-	0[7.66 µM]	-
Cc1c(C(=O)OCc2ccccc2)nnn1-c1nonc1N	0	0	0	0	0	0
CC(C)(C)c1ccc(/C=C/C(=O)N2CCCCC2)cc1	4µM	13µM	6.7µM	1.6µM	0	?
Cc1ccsc1CN(C)C(=O)C1CCC(=O)N(CCc2cccc(F)c2)C1 (stereo not given)	?	-	15µM	0	-	?
CC(C)(C)NC(=O)NCCc1ccccc1	1.4µM	-	21µM	4µM	-	?
Cn1cc(C(=O)Nc2ccc3c(c2)CCC3)cn1	0	-	21µM	0	0	?
COc1ccc(-c2cc(-c3ccc(OC)c(OC)c3)n[nH]2)c(O)c1	?	22µM	5.4µM	?	0	5.8µM
O=C(c1cc(-c2ccccn2)nc2ccc(Br)cc12)N1CCN(S(=O)(=O)c2ccccc2)CC1	0	0	0	0	0	0
Cc1cc(C)cc(NC(=O)C(c2ccccc2)N2CCCC2)c1 (stereo not given)	0	0	0	0	0	0
COc1ccc(NC(=O)c2c(Cl)nc3ccccn23)cc1	0	?	?	3.2µM	0	?
Clc1nc(-c2cccnc2)nc2scc(-c3ccccc3)c12	?	0	12µM	0	0	?
SMILES	NPC1 prom act	SMN2 splice up	FLuc modulator	Rab9 prom act	Luc counter	ELG1 genotox
CCC(=O)N(CC)c1nc(-c2ccc(OC)cc2)cs1	4.5µM	0	15µM	?	0	0
Cc1ccc(N=Nc2c(O)ccc3n[nH]nc23)cc1	1.58µM	-	10.7µM	?	-	?
CCCOc1ccc(C(=O)NNC(=S)NC(=O)c2ccco2)cc1	0	-	?	0	-	?
CN(C)c1cncc(C(=O)O)c1	0	0	0	0	0	0
O=C(Oc1ccc(C(=S)N2CCOCC2)cc1)c1ccccc1F	0	-	?	0	-	0
CN(C)c1ccc(-c2nc3ccccc3c(=O)[nH]2)cc1	0.35µM	-	0.6µM	0.25µM	-	0.82µM
CCc1ccc(NC2=NCC(c3ccccc3)S2)cc1 (stereo not given)	?	14µM	7.6µM	?	0	?
CNC(=O)[C@@]1(Cc2ccccc2)C=C[C@@H](C)N1C(C)=O	-	0	-	-	0	-
O=c1ncn(-c2ccc(F)cc2)c2ncccc12	0	0	0	0	0	0
COc1ccc(-n2cc3ccc([N+](=O)[O-])cc3n2)cc1	0.71µM	-	0.95µM	0.45µM	-	?
CCc1cc(=O)[nH]c(SCC(=O)N2CCC(Cc3ccccc3)CC2)n1	0	-	0	0	-	0
CC(C)c1nn2c(=O)cc(COC(=O)c3ccccc3Cl)nc2s1	-	-	17µM	-	-	-
O=c1oc2ccccc2nc1/C=C(\O)c1ccc(Br)cc1	0	-	24µM	0	-	0
CCOc1ccc(CCNC(=O)C2CCC(CNS(=O)(=O)c3ccc(Cl)cc3)CC2)cc1OCC (stereo not given)	-	-	0	-	-	-
COc1ccc(/C=N/NC(=O)CNC(=O)COc2ccccc2)cc1	0	0	0	0	0	0
COc1cccc(OC)c1C(=O)Nc1nc2cc3c(cc2s1)OCO3	0	-	0	0	-	0
COc1ccc(Nc2cc(C)c3ccc(O)cc3n2)cc1	0	-	24µM	0	-	0
COc1ccc(-c2cc3ccccc3[nH]2)cc1	3.55µM	-	4.78µM	2µM	-	?
O=C(N/N=C/c1ccc(Cl)cc1)Nc1ccccc1	?	?	4.26µM	?	0	?
COc1ccccc1CNC(=O)COc1ccc(C)cc1	3.16µM	-	0	0	-	0
O=C(CSc1nnc(-c2ccccc2O)o1)N1CCOCC1	?	-	?	3.2µM	-	?
C/C(=N/OC(=O)C1CC1c1ccccc1)c1ccccc1 (stereo not given)	0	0	19µM	0	0	?
Cc1ccsc1CCNC(=O)C1CCC(=O)N(CCc2cccc(F)c2)C1 (stereo not given)	2.8µM	-	21µM	2.5µM	-	?
COc1ccccc1CNc1ncnc2c1cnn2-c1ccccc1	0	-	?	0	-	0
COC(=O)C1CCN(C(=O)c2ccc3nc(-c4cccc(OC)c4)oc3c2)CC1	1.8µM	-	21µM	2µM	-	?
COc1ccc(-c2nn(-c3ccccc3)cc2/C=N/NC(=O)c2ccc3c(c2)OCO3)cc1	0	0	?	0	0	0
COc1cccc(NC(=O)COc2cc(O)c3c(c2)OC(C)(C)CC3=O)c1	?	-	4.26µM	?	-	0
O=C(O)c1ccc(COc2ccc(/C=N/NC(=O)c3cccs3)cc2)cc1	0	0	0	0	0	0
